Structures are written as SMILES. Records with an inconclusive call do not appear. Activity calls are given as the source filed them. Unless noted, calls come from the whole dose curve; as a rule, active = well fitted curve in the direction sought with a large enough effect; inconclusive = small, poorly fitted or top-dose-only effect, or another doubt; inactive = no such curve, though single readings can be large; an effect the other way counts as inactive or inconclusive.

The values below come from PubChem BioAssay (NCATS).

Assay [1] in a line: qHTS for Inhibitors of the Functional Ribonucleoprotein Complex (vRNP) of Lassa (LASV) Arenavirus: LASV Primary Screen - GLuc reporter signal (AID 1347082; calls by dose curve; tested in HEK293 reporter line; note: nearly all actives have a fitted effect of over 60% in size; note: potency is the fitted concentration of half-maximal effect).
A short description of assay [2]: qHTS for Inhibitors of the Functional Ribonucleoprotein Complex (vRNP) of Lassa (LASV) Arenavirus: Viability assay - alamar blue signal for LASV Primary Screen (AID 1347083; calls by dose curve; tested in HEK293 reporter line; note: nearly all actives have a fitted effect of over 80% in size; note: potency is the fitted concentration of half-maximal effect). (In general: qHTS replaces the single test concentration by a dilution series.)
Assay [3] in a line: qHTS for Inhibitors of the Functional Ribonucleoprotein Complex (vRNP) of Lymphocytic Choriomeningitis Arenaviruses (LCMV): Viability assay - alamar blue signal for LCMV Primary Screen (AID 1347085; calls by dose curve; tested in HEK293 reporter line; note: nearly all actives have a fitted effect of over 80% in size; note: potency is the fitted concentration of half-maximal effect).
Assay [4] has as its target Nucleoprotein (Lymphocytic choriomeningitis virus (strain Armstrong)) (UniProt P09992). In words: qHTS for Inhibitors of the Functional Ribonucleoprotein Complex (vRNP) of Lymphocytic Choriomeningitis Arenaviruses (LCMV): LCMV Primary Screen - GLuc reporter signal (AID 1347086; calls by dose curve; note: nearly all actives have a fitted effect of over 70% in size; note: potency is the fitted concentration of half-maximal effect).
A short description of assay [5]: qHTS of pediatric cancer cell lines to identify multiple opportunities for drug repurposing: Primary screen for TC32 cells (AID 1347089). Note: nearly all actives have a fitted effect of over 60% in size. The essentials:
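In the primary qHTS, MIPE compounds were tested at 11 concentrations (0.78 nM to 46 µM) and NPC compounds at 8 (0.59 nM to 46 µM) on TC32 cells for 48 h. CellTiter-Glo luminescence gave viability.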

Assay [6] can be described thus: qHTS of pediatric cancer cell lines to identify multiple opportunities for drug repurposing: Primary screen for DAOY cells (AID 1347090). Note: series mostly up to about 46 µM; nearly all actives have a fitted effect of over 55% in size. The essentials: (§1)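 Cell viability, CellTiter-Glo luminescence; 500-1,000 cells/well, 8- or 11-point titration, 48 h compound exposure at 37 degrees C, 5% CO2. Controls: DMSO neutral, bortezomib 2.3 µM final as positive.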
Assay [7] in a line: qHTS of pediatric cancer cell lines to identify multiple opportunities for drug repurposing: Primary screen for SJ-GBM2 cells (AID 1347091). In outline:
as §1

Assay [8] is described as follows: qHTS of pediatric cancer cell lines to identify multiple opportunities for drug repurposing: Primary screen for A673 cells (AID 1347092). Note: nearly all actives have a fitted effect of over 45% in size. The essentials:
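48 h compound exposure, A673, 500-1,000 cells/well, 37 degrees C/5% CO2. MIPE: 11-point, 0.78 nM-46 µM; NPC: 8-point, 0.59 nM-46 µM (final). Readout CellTiter-Glo luminescence after 15 min RT.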

Assay [9] can be described thus: qHTS of pediatric cancer cell lines to identify multiple opportunities for drug repurposing: Primary screen for SK-N-MC cells (AID 1347093). Note: series mostly up to about 46 µM. In outline: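 Metabolically active cells were quantified by ATP-dependent luminescence (CellTiter-Glo, 15 min at room temperature) following 48 h treatment. Cells had been plated at 500-1,000 per well and settled for 5 h beforehand.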

Assay [10] in a line: qHTS of pediatric cancer cell lines to identify multiple opportunities for drug repurposing: Primary screen for BT-37 cells (AID 1347094). Note: series mostly up to about 57 µM. In outline:
(§2)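 Phenotypic viability qHTS, 48 h compound exposure, CellTiter-Glo luminescence read-out; multi-concentration dosing so that potency and efficacy derive directly from the primary screen's curves.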

Assay [11] is described as follows: qHTS of pediatric cancer cell lines to identify multiple opportunities for drug repurposing: Primary screen for NB-EBc1 cells (AID 1347095). In outline: as §2
The nature of assay [12]: qHTS of pediatric cancer cell lines to identify multiple opportunities for drug repurposing: Primary screen for U-2 OS cells (AID 1347096). Note: nearly all actives have a fitted effect of over 50% in size. The essentials: (§3)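 Cells (500-1,000/well) rested 5 h, then received compounds for 48 h; metabolically active cells were measured by CellTiter-Glo luminescence. Final concentrations spanned up to 46 µM (MIPE, 11-point) or 0.59 nM-46 µM (NPC, 8-point) in primary screens, 11-point in follow-ups.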

Assay [13] in a line: qHTS of pediatric cancer cell lines to identify multiple opportunities for drug repurposing: Primary screen for Saos-2 cells (AID 1347097). Note: nearly all actives have a fitted effect of over 40% in size. The essentials: as §2
A short description of assay [14]: qHTS of pediatric cancer cell lines to identify multiple opportunities for drug repurposing: Primary screen for SK-N-SH cells (AID 1347098). Note: nearly all actives have a fitted effect of over 65% in size. In outline:
as §3

Assay [15] in a line: qHTS of pediatric cancer cell lines to identify multiple opportunities for drug repurposing: Primary screen for NB1643 cells (AID 1347099). Note: nearly all actives have a fitted effect of over 50% in size. The essentials: as §2
Assay [16] can be described thus: qHTS of pediatric cancer cell lines to identify multiple opportunities for drug repurposing: Primary screen for LAN-5 cells (AID 1347100). The essentials: as §3
Assay [17] is described as follows: qHTS of pediatric cancer cell lines to identify multiple opportunities for drug repurposing: Primary screen for BT-12 cells (AID 1347101). Note: nearly all actives have a fitted effect of over 25% in size. In outline: as §3
Assay [18] can be described thus: qHTS of pediatric cancer cell lines to identify multiple opportunities for drug repurposing: Primary screen for Rh18 cells (AID 1347102). Note: nearly all actives have a fitted effect of over 65% in size. The essentials: as §3
The nature of assay [19]: qHTS of pediatric cancer cell lines to identify multiple opportunities for drug repurposing: Primary screen for OHS-50 cells (AID 1347103). Note: nearly all actives have a fitted effect of over 40% in size. The essentials: as §3

Sequence of Nucleoprotein (Lymphocytic choriomeningitis virus (strain Armstrong)) (P09992 whole entry, looked up): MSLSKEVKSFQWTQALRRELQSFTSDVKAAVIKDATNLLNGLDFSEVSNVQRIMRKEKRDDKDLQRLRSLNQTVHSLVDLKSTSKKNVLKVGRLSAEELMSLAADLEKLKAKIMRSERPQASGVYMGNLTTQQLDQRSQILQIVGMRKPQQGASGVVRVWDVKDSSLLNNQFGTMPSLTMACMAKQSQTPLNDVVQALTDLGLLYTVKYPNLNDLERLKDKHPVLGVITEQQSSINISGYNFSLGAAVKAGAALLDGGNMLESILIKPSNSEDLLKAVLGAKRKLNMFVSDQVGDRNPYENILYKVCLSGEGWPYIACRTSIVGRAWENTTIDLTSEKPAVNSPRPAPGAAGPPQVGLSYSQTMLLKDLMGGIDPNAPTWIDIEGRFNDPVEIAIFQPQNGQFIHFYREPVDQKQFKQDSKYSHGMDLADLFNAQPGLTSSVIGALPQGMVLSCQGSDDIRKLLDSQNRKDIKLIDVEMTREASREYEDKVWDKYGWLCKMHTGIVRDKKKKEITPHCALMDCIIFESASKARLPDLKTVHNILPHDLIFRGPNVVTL

As for `C[C@]12COC(=O)C[C@@H]1CC[C@@H]1[C@H]2CC[C@@]2(C)[C@H]1CC[C@]2(C)O`, the Potency entry in assay [1], in [2], in assay [3], in assay [4], in assay [5] and in assay [6] was “inactive” in each case. The Potency entry in assay [7], in [8], in assay [9], in assay [10], in [11] and in [12] was “inactive” throughout. Further, the Potency entry in [13], in assay [14], in [15], in assay [16], in assay [17] and in assay [18] was “inactive” in each case. Moreover, the Potency result in assay [19] was “inactive”.

As for `CN[C@@H](C)[C@H](O)c1ccccc1`, the Potency result in [1], in assay [2], in assay [3], in assay [4], in [5] and in [6] was “inactive” throughout. Moreover, the Potency result in assay [7], in [8], in [9], in assay [10], in assay [11] and in [12] was “inactive” each time. Also, the Potency result in [13], in [14], in assay [15], in assay [16], in [17] and in assay [18] was “inactive” in each case. For the same compound, in assay [19], the Potency result is “inactive”.

Turning to `O=C(O)c1ccc2c(c1)nc(Nc1cccc(Cl)c1)c1ccncc12`, the Potency result in assay [1], in assay [2], in [3] and in assay [4] was “inactive” each time.

Turning to `O=C(NCCS(=O)(=O)c1ccc(C(F)(F)F)cn1)c1ccc(Cl)cc1`, the Potency result in assay [1], in assay [2], in assay [3] and in [4] was “inactive” throughout.

Consider `NC(CO)(CO)CCc1ccc(Sc2cccc(OCc3ccccc3)c2)cc1Cl`, for which the Potency entry in assay [1], in assay [2], in [3] and in [4] was “inactive” each time.

As for `Cc1cc(Nc2nc(N[C@@H](C)c3ncc(F)cn3)ncc2Cl)n[nH]1`, the Potency entry in [1], in [2], in assay [3] and in assay [4] was “inactive” each time.

For the compound `O=S(=O)(O)C(F)(F)C(F)(F)C(F)(F)C(F)(F)C(F)(F)C(F)(F)C(F)(F)C(F)(F)F`, the Potency entry in assay [1], in [2], in [3], in [4], in assay [5] and in [6] was “inactive” throughout. In addition, the Potency result in [7], in assay [8], in assay [9], in [10], in assay [11] and in assay [12] was “inactive” in each case. Besides, the Potency entry in assay [13], in assay [14], in [15], in assay [16], in [17] and in [18] was “inactive” throughout. Further, in assay [19], the Potency result was “inactive”.

Turning to `N#CC[C@H](C1CCCC1)n1cc(-c2ncnc3[nH]ccc23)cn1`, the Potency result in assay [1], in assay [2], in assay [3] and in [4] was “inactive” each time.

For the compound `CS(=O)(=O)Nc1ccc([N+](=O)[O-])cc1Oc1ccccc1`, the Potency result in [1], in assay [2], in assay [3] and in assay [4] was “inactive” throughout.

With `Nc1c(Cl)c(Cl)c(Cl)c(Cl)c1Cl`, the Potency result in [1], in [2], in assay [3], in assay [4], in assay [5] and in assay [6] was “inactive” in each case. Moreover, the Potency result in assay [7], in assay [8], in assay [9], in assay [10], in assay [11] and in assay [12] was “inactive” in each case. The Potency entry in [13], in assay [14], in assay [15], in assay [16], in assay [17] and in assay [18] was “inactive” throughout. Besides, the Potency entry in assay [19] was “inactive”.

`COC(C)(C)CCCC(C)C/C=C/C(C)=C/C(=O)OC(C)C` (centres undefined): the Potency entry in [1], in assay [2], in assay [3], in assay [4], in [5] and in assay [6] was “inactive” each time. For the same compound, the Potency entry in [7], in [8], in assay [9], in assay [10], in assay [11] and in assay [12] was “inactive” each time. The Potency entry in [13], in assay [14], in assay [15], in [16], in assay [17] and in [18] was “inactive” throughout. Moreover, in assay [19], the Potency entry was “inactive”.

Consider `CC(C)(C)NC[C@H](O)c1ccc(O)cc1Cl`, for which the Potency entry in [1], in [2], in assay [3], in assay [4], in assay [5] and in [6] was “inactive” throughout. Besides, the Potency result in assay [7], in assay [8], in assay [9], in assay [10], in assay [11] and in assay [12] was “inactive” throughout. Also, the Potency result in assay [13], in assay [14], in assay [15], in assay [16], in [17] and in assay [18] was “inactive” each time. The Potency entry in assay [19] was “inactive”.

Turning to `COc1cc2nc(-c3ccc(N4CCN(C)CC4)cc3)nc(NCCN3CCOCC3)c2cc1OC`, the Potency in assay [1] was 0.685 µM (active); in assay [2], 0.769 µM (active); in [3] it was 0.968 µM (active); in [4], 0.432 µM (active).

Take `C[C@@H](N)C(=O)O`: the Potency entry in [1], in assay [2], in assay [3] and in assay [4] was “inactive” each time.

`CCOC(=O)c1cncn1[C@H](C)c1ccccc1`: the Potency result in assay [1], in [2], in assay [3], in assay [4], in assay [5] and in assay [6] was “inactive” throughout. For the same compound, the Potency result in assay [7], in assay [8], in assay [9], in assay [10], in assay [11] and in [12] was “inactive” throughout. In addition, the Potency entry in assay [13], in [14], in [15], in [16], in [17] and in [18] was “inactive” in each case. The Potency entry in [19] is “inactive”.

Turning to `COc1ccc(C=Cc2cc(OC)c(OC)c(OC)c2)cc1O`, the Potency entry in [1], in [2], in assay [3] and in [4] was “inactive” each time.
